Test results: PubChem BioAssay (Tox21)
Records with an inconclusive call do not appear. The source made the active and inactive calls. Unless noted, calls come from the whole dose curve; as a rule, active = well fitted curve in the direction sought with a large enough effect in the repeat runs; inconclusive = weak or mixed curves; inactive = no such curve, though single readings can be large; an effect the other way counts as inactive or inconclusive.

What was measured:
[1] = biological target: Luciferin 4-monooxygenase (Photinus pyralis) (UniProt P08659); assay: qHTS assay to identify small molecule inhibitors of firefly luciferase (AID 1224835); note: nearly all actives have a fitted effect of over 25% in size; note: potency is the fitted concentration of half-maximal effect
Procedure, shortened: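 Biochemical qHTS: compounds run as interplate titrations against purified firefly enzyme, with D-luciferin and ATP each at its KM concentration. Light output recorded by CCD imaging.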

[2] = qHTS assay to identify small molecule agonists of the constitutive androstane receptor (CAR) signaling pathway - cell viability counter screen (AID 1224836); note: series mostly up to about 92 µM; nearly all actives have a fitted effect of over 45% in size
Procedure, shortened: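 Using CellTiter-Fluor, viability of HepG2 cells harbouring hCAR and CYP2B6-2.2kb was measured following 23 h incubation with a 15-concentration compound series plus PK11195 (0.75 uM final).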

[3] = qHTS assay to identify small molecule antagonists of the constitutive androstane receptor (CAR) signaling pathway - cell viability counter screen (AID 1224837); note: series mostly up to about 92 µM; nearly all actives have a fitted effect of over 45% in size
Procedure, shortened: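 CITCO at 50 nM final was added alongside compounds (15 concentrations) to double-stable hCAR/CYP2B6-2.2kb HepG2 cells. Following 23 hr at 37 C, cell viability was quantified by CellTiter-Fluor fluorescence intensity.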

[4] = biological target: Nuclear receptor subfamily 1 group I member 3 (Homo sapiens) (UniProt Q14994); assay: qHTS assay to identify small molecule agonists of the constitutive androstane receptor (CAR) signaling pathway (AID 1224839); note: nearly all actives have a fitted effect of over 15% in size; note: potency is the fitted concentration of half-maximal effect; for activation: series mostly up to about 92 µM
Procedure, shortened: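 Double-stable HepG2 cells (hCAR, CYP2B6-2.2kb) seeded 4 h before compound addition. Exposure 24 h with 0.75 uM PK11195 final. Luciferase detected by ONE-Glo.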

[5] = qHTS assay to identify small molecule antagonists of the estrogen related receptor signaling pathway with the pleiotropic PPARgamma coactivator (PGC) from Tox21 10K library - cell viability counter screen (AID 1224840; active = well fitted cell-killing curve with a large enough effect in the repeat runs, not every such curve was filed as active; note: nearly all actives have a fitted effect of over 40% in size)
Procedure, shortened: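 Readout: fluorescence intensity from CellTiter-Fluor after 30 min at 37 C/5% CO2. Preceded by 17.5 h treatment of PGC/ERR cells with DMSO-dissolved compounds, added 6 h post-seeding.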

[6] = qHTS assay to identify small molecule agonists of the hypoxia (HIF-1) signaling pathway - cell viability counter screen (AID 1224844; calls by dose curve; note: nearly all actives have a fitted effect of over 50% in size; note: potency is the fitted concentration of half-maximal effect)
Procedure, shortened: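 In this counter screen, HRE-bla ME-180 cell viability after 17 hrs of compound exposure at 37C was read by CellTiter-Glo luminescence, multiplexed with the beta-lactamase reporter measurement.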

[7] = qHTS assay to identify small molecule agonists of the hypoxia (HIF-1) signaling pathway (AID 1224846; active = well fitted activation curve with a large enough effect in the signal ratio in the repeat runs, not every such curve was filed as active; the % refers to the signal ratio)
Procedure, shortened: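 ME-180 HRE-bla reporter cells; compounds in DMSO, 17 h at 37C; read-out beta-lactamase via CCF4-AM FRET.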

[8] = biological target: Nuclear receptor subfamily 1 group I member 3 (Homo sapiens) (UniProt Q14994); assay: qHTS assay to identify small molecule antagonists of the constitutive androstane receptor (CAR) signaling pathway (AID 1224838); note: nearly all actives have a fitted effect of over 40% in size; note: potency is the fitted concentration of half-maximal effect
Procedure, shortened: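 Inhibition of CITCO-driven (50 nM final) CYP2B6 reporter expression is measured in HepG2 cells stably carrying hCAR. Fifteen compound concentrations are applied for 24 h at 37 C, followed by luciferase luminescence.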

[9] = qHTS assay to identify small molecule agonists of the estrogen related receptor signaling pathway with the pleiotropic PPARgamma coactivator (PGC) from Tox21 10K library (AID 1224842); note: nearly all actives have a fitted effect of over 15% in size
Procedure, shortened: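 PGC/ERR reporter cell line, 2,000 cells per well, incubated 6 h at 37 C before 23 nL compound in DMSO was added. After 18 h at 37 C, One-Glo luminescence read following 30 min at room temperature.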

[10] = biological target: Thyrotropin receptor (Homo sapiens) (UniProt P16473); assay: qHTS assay to identify small molecule agonists of the thyroid stimulating hormone receptor (TSHR) signaling pathway (AID 1224843; calls by dose curve; note: nearly all actives have a fitted effect of over 45% in size)
Procedure, shortened: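 HEK293/TSHR, 800 cells/well; cpd 30 min RT; add cAMP-d2 + anti-cAMP-cryptate, 1 h RT; fluorescence read on plate reader. 15-pt titration, n=3.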

[11] = qHTS assay to identify small molecule agonists of H2AX - cell viability counter screen (AID 1224847; calls by dose curve; note: nearly all actives have a fitted effect of over 30% in size; note: potency is the fitted concentration of half-maximal effect)
Procedure, shortened: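 Quantitative HTS viability measurement: CHO-K1 wild-type cells in serum (10% FBS) medium, short 3 hr drug exposure at 37C with 0.76% DMSO, CellTiter-Glo luminescent detection.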

[12] = qHTS assay to identify small molecule agonists of H2AX (AID 1224845; active = well fitted activation curve with a large enough effect in the signal ratio in the repeat runs, not every such curve was filed as active; the % refers to the signal ratio; note: potency is the fitted concentration of half-maximal effect)
Procedure, shortened: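 Wild-type CHO-K1 cells, plated overnight, exposed 3hr at 37C to 15 concentrations (0.76% DMSO final). Lysed, then HTRF anti-pH2AX (S139) cryptate and anti-H2AX-d2 antibodies, 24 hr room temperature; 665/620 nm emission read.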

[13] = qHTS assay to identify small molecule antagonists of the estrogen related receptor signaling pathway with the pleiotropic PPARgamma coactivator (PGC) from Tox21 10K library (AID 1224841; call rule not given here; note: actives are mostly falling curves and most rising ones were filed inactive; nearly all actives have a fitted effect of over 50% in size; note: potency is the fitted concentration of half-maximal effect)
Procedure, shortened: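 One-Glo luminescence, measured after half an hour at room temperature, quantified reporter output of PGC/ERR cells. These had been plated at 2,000 per well, incubated 6 h, dosed with compounds in DMSO, then kept 18 h at 37 C.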

Measured: Potency

Sequence of Thyrotropin receptor (Homo sapiens) (P16473 whole entry, looked up): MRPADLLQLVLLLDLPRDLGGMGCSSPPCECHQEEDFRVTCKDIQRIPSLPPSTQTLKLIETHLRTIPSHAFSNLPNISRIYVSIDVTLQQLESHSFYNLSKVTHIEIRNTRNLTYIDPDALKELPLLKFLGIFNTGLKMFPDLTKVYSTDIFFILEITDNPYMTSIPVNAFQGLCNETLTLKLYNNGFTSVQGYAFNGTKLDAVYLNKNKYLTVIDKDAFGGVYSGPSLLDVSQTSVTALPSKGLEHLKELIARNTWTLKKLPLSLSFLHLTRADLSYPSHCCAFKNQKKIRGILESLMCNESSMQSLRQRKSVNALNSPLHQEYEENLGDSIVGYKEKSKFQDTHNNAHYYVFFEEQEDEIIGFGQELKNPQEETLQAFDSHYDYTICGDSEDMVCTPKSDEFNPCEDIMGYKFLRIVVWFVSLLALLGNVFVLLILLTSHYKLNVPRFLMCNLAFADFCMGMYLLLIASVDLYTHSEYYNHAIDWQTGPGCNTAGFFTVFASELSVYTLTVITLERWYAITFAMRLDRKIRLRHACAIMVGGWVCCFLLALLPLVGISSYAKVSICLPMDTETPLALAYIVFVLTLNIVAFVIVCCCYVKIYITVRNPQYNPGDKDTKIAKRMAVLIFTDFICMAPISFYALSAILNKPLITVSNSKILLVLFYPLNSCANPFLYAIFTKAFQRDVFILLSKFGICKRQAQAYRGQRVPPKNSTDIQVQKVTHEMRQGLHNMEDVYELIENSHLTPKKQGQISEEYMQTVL
Sequence of Luciferin 4-monooxygenase (Photinus pyralis) (P08659 whole entry, looked up): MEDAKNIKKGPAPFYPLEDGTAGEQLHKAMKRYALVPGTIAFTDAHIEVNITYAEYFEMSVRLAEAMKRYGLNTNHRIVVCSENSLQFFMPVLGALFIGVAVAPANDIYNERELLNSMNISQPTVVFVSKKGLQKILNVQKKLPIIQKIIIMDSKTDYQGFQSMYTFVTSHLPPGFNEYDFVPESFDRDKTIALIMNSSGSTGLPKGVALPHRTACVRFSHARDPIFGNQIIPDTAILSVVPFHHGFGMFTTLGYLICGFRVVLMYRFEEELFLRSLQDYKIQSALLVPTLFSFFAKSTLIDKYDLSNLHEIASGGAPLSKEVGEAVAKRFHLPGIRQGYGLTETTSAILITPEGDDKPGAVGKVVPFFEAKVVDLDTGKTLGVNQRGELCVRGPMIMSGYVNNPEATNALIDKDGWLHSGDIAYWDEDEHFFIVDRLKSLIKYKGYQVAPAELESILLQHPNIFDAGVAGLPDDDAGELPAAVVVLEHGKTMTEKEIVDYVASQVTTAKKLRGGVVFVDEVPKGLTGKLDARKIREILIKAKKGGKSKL
Sequence of Nuclear receptor subfamily 1 group I member 3 (Homo sapiens) (Q14994 whole entry, looked up): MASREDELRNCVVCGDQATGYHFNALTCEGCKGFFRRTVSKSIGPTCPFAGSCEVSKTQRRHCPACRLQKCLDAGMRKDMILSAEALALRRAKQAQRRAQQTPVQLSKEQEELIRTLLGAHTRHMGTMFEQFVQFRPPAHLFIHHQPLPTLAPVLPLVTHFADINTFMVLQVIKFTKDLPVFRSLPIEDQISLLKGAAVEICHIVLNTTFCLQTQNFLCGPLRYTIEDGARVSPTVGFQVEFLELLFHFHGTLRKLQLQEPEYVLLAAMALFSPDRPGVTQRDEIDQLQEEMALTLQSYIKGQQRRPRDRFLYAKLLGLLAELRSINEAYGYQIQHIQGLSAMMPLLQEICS

CCOC(=O)[C@H](C)O
inactive: [1] | [2] | [3] | [4] | [5] | [6] | [7]

CC/C=C(\C)C=O
not listed: [7] | [12] | [13]
inactive: all other assays above

CCCCCCCCCC[N+](C)(CCCCCCCCCC)CCC[Si](OC)(OC)OC
active: [1] 79.6 µM | [6] 54.9 µM | [11] 50.5 µM
inactive: [2] | [3] | [8] | [4] | [12]

CCc1c(C)cc(N)c(CC)c1N
not listed: [4] | [7] | [11] | [12] | [13]
inactive: all other assays above

O=C1c2ccccc2C(=O)c2c(Cl)cccc21
active: [4] 28.9 µM
not listed: [6] | [9] | [11] | [12]
inactive: all other assays above

c1ccc(-c2ccccc2-c2ccccc2)cc1
active: [4] 27.3 µM
inactive: [1] | [2] | [3] | [8] | [5]

CSc1nnc(C(C)(C)C)c(=O)[nH]1
inactive: [1] | [2] | [3] | [8] | [4] | [5] | [6]

CC(C)C(=O)C(C)C
not listed: [12]
inactive: all other assays above

CCCC(C)C=O (configuration not stated)
not listed: [8]
inactive: all other assays above

O=C1OCc2ccccc21
not listed: [9] | [12] | [13]
inactive: all other assays above

Nc1ccc(F)c([N+](=O)[O-])c1
active: [13] 30.6 µM
not listed: [7]
inactive: all other assays above

Cc1cc(F)ccc1-c1cc(N2CC[C@@H](O)[C@H]2CO)ncc1N(C)C(=O)C(C)(C)c1cc(C(F)(F)F)cc(C(F)(F)F)c1
inactive: [1] | [3] | [8] | [4] | [10]
active: [6] 24.2 µM | [12] 39.5 µM | [11] 70.2 µM

Clc1nc(C(Cl)(Cl)Cl)c(Cl)c(Cl)c1Cl
inactive: [1] | [3] | [4] | [9] | [11]
active: [8] 54.5 µM | [6] 4.9 µM

Clc1ccc2c(Cl)ccnc2c1
not listed: [1] | [8] | [11] | [12]
inactive: all other assays above

Cc1ccc2n[nH]nc2c1
not listed: [4] | [7] | [8] | [11]
inactive: all other assays above

O=S(=O)(c1ccc(OCc2ccccc2)cc1)c1ccccc1O
active: [11] 45 µM
not listed: [2] | [7] | [13]
inactive: all other assays above

CCCCCCCC/C=C\CCCCCCCC(=O)N(CCO)CCO
active: [11] 113 µM
inactive: [1] | [5] | [12]

Nc1ccc(Cl)c([N+](=O)[O-])c1
inactive: [1] | [2] | [3] | [5] | [6] | [12] | [11]

Cc1c[nH]c(=O)[nH]c1=O
not listed: [4] | [7] | [8] | [11]
inactive: all other assays above

Cc1cccc2c1ccc1ccccc12
active: [4] 61.1 µM
not listed: [1] | [10] | [13]
inactive: all other assays above

C[C@H]1O[C@@H](O[C@H]2CC[C@@]3(C)[C@H](CC[C@@H]4[C@@H]3C[C@@H](O)[C@]3(C)[C@@H](C5=CC(=O)OC5)CC[C@]43O)C2)C[C@H](O)[C@@H]1O[C@H]1C[C@H](O)[C@H](O[C@H]2C[C@H](O)[C@H](O[C@@H]3O[C@H](CO)[C@@H](O)[C@H](O)[C@H]3O)[C@@H](C)O2)[C@@H](C)O1
active: [13] 0.335 µM | [6] 0.379 µM
inactive: [1] | [9] | [12] | [7] | [11]

Cc1ccc(N=Nc2c(O)ccc3ccccc23)c(C)c1
inactive: [2] | [8] | [10] | [12] | [7] | [11]
active: [1] 13.8 µM | [4] 8.41 µM | [6] 21.3 µM

O=C1CCC(=O)N1
not listed: [4] | [7] | [8]
inactive: all other assays above

Nc1cc([N+](=O)[O-])cc(Cl)c1O
inactive: [1] | [2] | [8] | [4] | [5] | [6] | [7]
